# Values joined by “and” are separate entries in the source; they are usually repeats but may differ in a detail not shown here. Identical values can stand only once. Inconclusive results are not listed. Some structures have more than one record in an assay (separate samples or runs), and their calls can disagree. Active and inactive are the calls of the source. Unless noted, calls follow the shape of the dose curve; as a rule, active = well fitted curve in the direction sought with a large enough effect; inconclusive = small, poorly fitted or top-dose-only effect, or another doubt; inactive = no such curve, though single readings can be large; an effect the other way counts as inactive or inconclusive.
# How the values were obtained:
# [1] = qHTS assay for small molecule antagonists of peroxisome proliferator-activated receptor delta signaling (AID 588535); settings: HEK293T PPARd-UAS-bla, beta-lactamase FRET ratio, 18 h; 460 nm channel;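 also: cells co-treated with a PPAR-delta agonist as stimulator during compound exposure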
# Summary of the method: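 Antagonist-mode beta-lactamase reporter (GeneBLAzer PPAR-delta-UAS-bla) in HEK293T cells, 2% charcoal/dextran FBS, 4000 cells/well. Compound titrations, 18 h at 37 C; CCF4 ratio read, IC50 and efficacy from Hill fits.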
# [2] = biological target: Peroxisome proliferator-activated receptor gamma (Homo sapiens) (UniProt P37231); assay: qHTS assay for small molecule agonists of peroxisome proliferator-activated receptor gamma signaling (AID 588536; active = well fitted curve in the direction sought with a large enough effect in the signal ratio, with a control signal flat, not every such curve was filed as active; the % refers to the signal ratio;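 also: 0% = DMSO basal wells and 100% = rosiglitazone at 2 µM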); settings: HEK293 PPARg-UAS-bla, beta-lactamase ratio, 16 h, percent of rosiglitazone response, DMSO as zero; series mostly up to 76.7 µM
# Peroxisome proliferator-activated receptor gamma (Homo sapiens), sequence (P37231 whole entry, looked up): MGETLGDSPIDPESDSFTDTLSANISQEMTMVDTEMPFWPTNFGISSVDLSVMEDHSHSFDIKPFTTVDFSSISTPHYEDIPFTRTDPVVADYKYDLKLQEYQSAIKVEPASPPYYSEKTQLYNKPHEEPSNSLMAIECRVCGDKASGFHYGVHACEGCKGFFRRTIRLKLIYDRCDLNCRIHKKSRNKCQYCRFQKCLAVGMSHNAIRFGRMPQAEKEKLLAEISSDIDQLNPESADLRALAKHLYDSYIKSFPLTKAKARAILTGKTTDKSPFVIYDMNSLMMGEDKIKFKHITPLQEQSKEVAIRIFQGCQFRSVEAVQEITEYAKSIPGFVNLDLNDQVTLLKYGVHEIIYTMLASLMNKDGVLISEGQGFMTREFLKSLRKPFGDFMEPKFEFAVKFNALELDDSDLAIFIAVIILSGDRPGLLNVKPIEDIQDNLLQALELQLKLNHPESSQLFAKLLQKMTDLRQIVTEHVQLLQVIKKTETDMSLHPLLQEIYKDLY
# Summary of the method: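 PPAR-gamma-UAS-bla HEK293 cells in medium with 1% charcoal/dextran-treated FBS were exposed to compounds for 16 h at 37 C. Beta-lactamase activity was read with CCF4 substrate (405 nm excitation, 460/530 nm emission).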
# [3] = biological target: Peroxisome proliferator-activated receptor gamma (Homo sapiens) (UniProt P37231); assay: qHTS assay for small molecule antagonists of peroxisome proliferator-activated receptor gamma signaling (AID 588537; active = well fitted inhibition curve with a large enough effect in the signal ratio, with a control signal flat, not every such curve was filed as active; the % refers to the signal ratio;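 also: reporter cells co-stimulated with 50 nM rosiglitazone agonist during compound treatment; % of control where 0% means no effect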); settings: HEK293 PPARg-UAS-bla, beta-lactamase ratio, antagonist mode; series mostly up to 76.8 µM
# Summary of the method: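 PPARγ-UAS-bla HEK293 cells (3000/well) in 1% charcoal/dextran-stripped FBS are treated with compound, then stimulated with 50 nM rosiglitazone for 16 h at 37 °C. Read-out is CCF4 β-lactamase fluorescence after 2 h at RT. IC50 comes from Hill fits normalised to rosiglitazone and DMSO.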
# [4] = biological target: Vitamin D3 receptor (Homo sapiens) (UniProt P11473); assay: qHTS assay for small molecule agonists of vitamin D receptor signaling (AID 588543; calls by dose curve;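 also: 0% = DMSO basal and 100% = reference agonist control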); settings: HEK293T VDR-UAS-bla, beta-lactamase ratio, 16 h; series mostly up to 76.8 µM
# Vitamin D3 receptor (Homo sapiens), sequence (P11473 whole entry, looked up): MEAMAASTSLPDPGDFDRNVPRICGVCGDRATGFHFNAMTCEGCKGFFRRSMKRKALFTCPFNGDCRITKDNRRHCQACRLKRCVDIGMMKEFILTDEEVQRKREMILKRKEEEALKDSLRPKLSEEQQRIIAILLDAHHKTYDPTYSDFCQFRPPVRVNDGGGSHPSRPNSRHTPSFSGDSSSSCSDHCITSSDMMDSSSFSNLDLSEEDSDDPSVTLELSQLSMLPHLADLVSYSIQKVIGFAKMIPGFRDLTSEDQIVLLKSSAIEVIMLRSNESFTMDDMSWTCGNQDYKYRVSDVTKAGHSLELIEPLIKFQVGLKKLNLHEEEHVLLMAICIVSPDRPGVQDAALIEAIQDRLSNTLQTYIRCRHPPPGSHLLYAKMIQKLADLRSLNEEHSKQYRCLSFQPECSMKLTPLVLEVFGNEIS
# Summary of the method: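 qHTS in agonist mode: compound titrations stimulate a VDR-driven β-lactamase reporter in HEK293T cells over 16 h at 37 °C. Response normalized to 50 nM 1α,25-dihydroxyvitamin D3 = 100%, DMSO = 0%; Hill fitting gives EC50 and maximal response.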
# [5] = biological target: Thyroid hormone receptor beta (Homo sapiens) (UniProt P10828); assay: qHTS assay for small molecule agonists of thyroid hormone receptor beta signaling (AID 588545; calls by dose curve;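 also: 0% = DMSO only and 100% = 10 nM T3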); settings: TR-UAS-bla GripTite HEK 293, beta-lactamase ratio, agonist mode, 18 h; series mostly up to 76.7 µM
# Thyroid hormone receptor beta (Homo sapiens), sequence (P10828 whole entry, looked up): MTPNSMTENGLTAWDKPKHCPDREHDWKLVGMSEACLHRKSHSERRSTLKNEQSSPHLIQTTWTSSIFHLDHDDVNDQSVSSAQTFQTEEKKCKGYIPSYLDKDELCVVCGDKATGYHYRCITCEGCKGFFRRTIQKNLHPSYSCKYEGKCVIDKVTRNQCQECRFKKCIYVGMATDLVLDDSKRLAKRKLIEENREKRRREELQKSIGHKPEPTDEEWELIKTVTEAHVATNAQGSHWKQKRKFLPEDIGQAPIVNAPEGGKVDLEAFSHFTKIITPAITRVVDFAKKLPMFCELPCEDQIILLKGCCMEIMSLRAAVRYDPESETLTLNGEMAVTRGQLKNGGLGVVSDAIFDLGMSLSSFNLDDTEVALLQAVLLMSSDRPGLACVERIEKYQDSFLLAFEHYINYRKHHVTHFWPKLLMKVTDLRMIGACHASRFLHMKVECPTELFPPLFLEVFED
# Summary of the method: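 TR-UAS-bla-GripTite HEK 293 cells in medium with 2% charcoal/dextran FBS, 0.1 mM NEAA and 1 mM sodium pyruvate were treated with titrated compounds for 18 hrs at 37 C. Beta-lactamase reporter was read with CCF4 dye (ex 405, em 460/530 nm); EC50 from Hill fits.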
# [6] = qHTS assay for small molecule antagonists of retinoid X receptor alpha signaling (AID 588546; active = well fitted inhibition curve with a large enough effect in the signal ratio, with a control signal flat, not every such curve was filed as active; the % refers to the signal ratio;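 also: cells stimulated with 9-cis-retinoic acid as agonist; % is scaled to controls: 0 for no effect and ±100 for the full control effect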); settings: HEK293T RXRa-UAS-bla, beta-lactamase ratio, antagonist mode; measured here: W530 green channel, cytotoxicity proxy
# Summary of the method: (§1)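 Beta-lactamase reporter inhibition, read as CCF4 fluorescence ratio (ex 405, em 460/530 nm) after 2 h at RT. HEK293T UAS-bla cells, 2500/well, were stimulated with 9-cis-RA at 500 or 100 nM final alongside test compound for 18 h at 37 C.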
# [7] = biological target: Retinoic acid receptor RXR-alpha (Homo sapiens) (UniProt P19793); assay: as above; settings: HEK293T RXRa-UAS-bla, beta-lactamase ratio, antagonist mode
# Retinoic acid receptor RXR-alpha (Homo sapiens), sequence (P19793 whole entry, looked up): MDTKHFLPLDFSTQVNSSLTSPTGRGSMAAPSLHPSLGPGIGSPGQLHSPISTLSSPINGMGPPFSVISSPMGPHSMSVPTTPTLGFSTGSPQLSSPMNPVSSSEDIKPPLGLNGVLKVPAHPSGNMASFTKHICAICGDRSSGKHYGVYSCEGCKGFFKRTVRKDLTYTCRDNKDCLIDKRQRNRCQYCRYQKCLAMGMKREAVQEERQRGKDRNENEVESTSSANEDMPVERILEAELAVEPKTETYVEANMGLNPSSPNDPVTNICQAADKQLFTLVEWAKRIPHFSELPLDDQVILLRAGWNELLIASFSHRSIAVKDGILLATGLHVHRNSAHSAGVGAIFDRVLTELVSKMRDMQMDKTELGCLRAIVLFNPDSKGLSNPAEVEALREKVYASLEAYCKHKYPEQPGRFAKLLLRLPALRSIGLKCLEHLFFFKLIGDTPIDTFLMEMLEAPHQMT
# Summary of the method: as §1
# [8] = biological target: Thyroid hormone receptor beta (Homo sapiens) (UniProt P10828); assay: qHTS assay for small molecule antagonists of thyroid hormone receptor beta signaling (AID 588547; active = well fitted inhibition curve with a large enough effect in the signal ratio, with a control signal flat, not every such curve was filed as active; the % refers to the signal ratio;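 also: cells stimulated with 0.4 nM T3 agonist during compound exposure; % is scaled to controls: 0 for no effect and ±100 for the full control effect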); settings: TR-UAS-bla HEK293, beta-lactamase ratio, antagonist mode, 18 h
# Summary of the method: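 TR-UAS-bla GripTite HEK293 cells in 2% charcoal/dextran FBS medium; compounds 0.59 nM to 92 uM with T3 at 0.4nM final, 18 h at 37 C. Beta-lactamase read by CCF4 fluorescence (460/530 nm); Hill fits gave IC50 and efficacy.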
# [9] = qHTS assay for small molecule activators of the p53 signaling pathway (AID 651743; active = well fitted activation curve with a large enough effect in the signal ratio, not every such curve was filed as active; the % refers to the signal ratio; also: % of control where 0% means no effect); settings: HCT-116 p53RE-bla, beta-lactamase FRET ratio, 16 h; activation: stronger effect = higher value
# Summary of the method: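 p53RE-bla HCT-116 cells carrying a beta-lactamase reporter under p53 response elements were exposed to compounds for 16 hours at 37 C. Reporter activity read as fluorescence after 2 hours at room temperature with LiveBLAzer B/G FRET substrate.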
# [10] = qHTS assay for environmental chemicals that activate the Aryl hydrocarbon Receptor (AhR) signaling pathway (AID 651777); settings: 1A2-DRE human hepatoma cells, luciferase, 24 h; activation: stronger effect = higher value; also: % of control where 0% means no effect; nearly all actives have a fitted effect of over 15% in size
# Summary of the method: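 Stable CYP1A2 promoter/DRE-luciferase human hepatoma line treated 24 hr; One-Glo luminescence, 30 min RT.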
# [11] = biological target: Peroxisome proliferator-activated receptor alpha (Homo sapiens) (UniProt Q07869); assay: qHTS assay for small molecule agonists of the peroxisome proliferator-activated receptor alpha (PPARalpha) signaling pathway (AID 651778); settings: PathHunter PPARalpha complementation, chemiluminescence, 6 h; max response: stronger effect = higher value; also: % of control where 0% means no effect
# Peroxisome proliferator-activated receptor alpha (Homo sapiens), sequence (Q07869 whole entry, looked up, the tested form may be a part): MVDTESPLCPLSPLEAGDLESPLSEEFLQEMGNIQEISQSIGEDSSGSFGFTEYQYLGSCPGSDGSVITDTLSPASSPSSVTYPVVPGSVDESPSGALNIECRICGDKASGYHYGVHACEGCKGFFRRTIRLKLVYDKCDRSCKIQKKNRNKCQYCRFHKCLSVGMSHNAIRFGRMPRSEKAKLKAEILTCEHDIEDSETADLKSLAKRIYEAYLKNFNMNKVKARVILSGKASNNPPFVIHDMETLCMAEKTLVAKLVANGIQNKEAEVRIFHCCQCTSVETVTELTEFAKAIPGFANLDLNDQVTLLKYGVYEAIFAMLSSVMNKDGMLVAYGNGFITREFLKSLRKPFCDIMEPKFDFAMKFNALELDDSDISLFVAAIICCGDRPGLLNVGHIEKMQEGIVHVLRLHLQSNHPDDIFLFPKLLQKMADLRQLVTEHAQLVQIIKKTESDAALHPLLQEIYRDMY
# Summary of the method: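 Enzyme-fragment complementation assay in which ligand-bound PPARalpha translocates and forms an active enzyme that generates chemiluminescence. Cells were plated overnight, exposed to compound for 6 hr at 37 C, and then given detection reagent for 60 min at room temperature.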
# [12] = qHTS assay for small molecule agonists of the antioxidant response element (ARE) signaling pathway measured by Nrf2-dependant transcriptional activity (AID 720636; active = well fitted curve in the direction sought with a large enough effect in the repeat runs; an effect the other way counts as inactive or inconclusive;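 also: HepG2 cells with an ARE-driven luciferase reporter; % of control where 0% means no effect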); settings: ARE-luc HepG2, Nrf2 luciferase reporter, 16 h; series mostly up to 92.4 µM
# Summary of the method: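 Reporter gene assay, HepG2 ARE-luc: 16 hr compound, 37 C, 5% CO2; read-out luciferase luminescence.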
# [13] = qHTS assay for small molecule agonists of the antioxidant response element (ARE) signaling pathway measured by Nrf2-dependant transcriptional activity - cell viability counter screen (AID 720653; active = well fitted curve in the direction sought with a large enough effect in the repeat runs; an effect the other way counts as inactive or inconclusive; also: % is scaled to controls: 0 for no effect and ±100 for the full control effect); settings: ARE-bla HepG2 viability, CellTiter-Glo ATP luminescence, 16 h; max response: stronger effect = lower value
# Summary of the method: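 ARE-bla HepG2 cells treated with compounds for 16 h at 37C; this counter screen measures viability as intracellular ATP by CellTiter-Glo luminescence after 30 min at room temperature.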
# [14] = qHTS assay for cell viability of HEK293 cells (AID 743288); settings: ATP luminescence (CellTiter-Glo), 18 h; max response: stronger effect = lower value; also: nearly all actives have a fitted effect of over 50% in size; also: potency is read from the fitted curve at half-maximal effect; as to max response: % is scaled to controls: 0 for no effect and ±100 for the full control effect
# Summary of the method: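 The Tox21 protocol used parental HEK293 cells treated for 18 h at 37 C with compounds delivered by pintool; ATP-coupled luminescence after 30 min at room temperature gave viability.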
# [15] = qHTS assay for cell viability of the p53RE-bla HCT-116 cell line (AID 743292); settings: p53RE-bla HCT-116 viability, ATP luminescence, 16 h; series mostly up to 95 µM; also: % is scaled to controls: 0 for no effect and ±100 for the full control effect; nearly all actives have a fitted effect of over 55% in size
# Summary of the method: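 Readout: CellTiter-Glo luminescence after 30 min RT. Treatment: compounds in DMSO, 16 h, 37 C. Cells: CellSensor p53RE-bla HCT-116, 4,000/well, preincubated 5 h.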
# [16] = biological target: Nuclear receptor subfamily 1 group I member 2 (Rattus norvegicus) (UniProt Q9R1A7); assay: qHTS assay for small molecule activators of the rat pregnane X receptor (rPXR) signaling pathway (AID 651751; call rule not given here; also: 0% is about no effect); settings: rPXR reporter cells, luciferase (One-Glo), 24 h
# Nuclear receptor subfamily 1 group I member 2 (Rattus norvegicus), sequence (Q9R1A7 whole entry, looked up): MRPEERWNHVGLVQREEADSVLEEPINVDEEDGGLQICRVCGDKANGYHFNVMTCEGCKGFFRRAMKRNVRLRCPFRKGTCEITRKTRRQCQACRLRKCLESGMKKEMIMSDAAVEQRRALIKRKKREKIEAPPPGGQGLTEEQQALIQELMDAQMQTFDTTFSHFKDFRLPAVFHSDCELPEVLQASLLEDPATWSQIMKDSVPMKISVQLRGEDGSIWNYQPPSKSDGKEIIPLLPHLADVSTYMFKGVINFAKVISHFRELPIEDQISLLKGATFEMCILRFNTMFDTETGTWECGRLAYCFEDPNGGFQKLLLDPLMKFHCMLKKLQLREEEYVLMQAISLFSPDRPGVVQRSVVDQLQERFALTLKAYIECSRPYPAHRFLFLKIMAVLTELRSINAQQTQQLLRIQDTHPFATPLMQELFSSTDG
# [17] = qHTS assay for small molecule activators of the human pregnane X receptor (PXR) signaling pathway (AID 720659; call rule not given here; also: 0% is about no effect); settings: DPX-2 HepG2 CYP3A4-luciferase, 24 h; series mostly up to 92.3 µM
# [18] = biological target: Estrogen receptor (Homo sapiens) (UniProt P03372); assay: qHTS assay for small molecule agonists of estrogen receptor alpha signaling (AID 588514; calls by dose curve;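 also: 0% = vehicle only and 100% = reference agonist; nearly all actives have a fitted effect of over 70% in size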); settings: ER-alpha-UAS-bla HEK293, beta-lactamase ratio, 18 h; series mostly up to 76.8 µM
# Estrogen receptor (Homo sapiens), sequence (P03372 whole entry, looked up): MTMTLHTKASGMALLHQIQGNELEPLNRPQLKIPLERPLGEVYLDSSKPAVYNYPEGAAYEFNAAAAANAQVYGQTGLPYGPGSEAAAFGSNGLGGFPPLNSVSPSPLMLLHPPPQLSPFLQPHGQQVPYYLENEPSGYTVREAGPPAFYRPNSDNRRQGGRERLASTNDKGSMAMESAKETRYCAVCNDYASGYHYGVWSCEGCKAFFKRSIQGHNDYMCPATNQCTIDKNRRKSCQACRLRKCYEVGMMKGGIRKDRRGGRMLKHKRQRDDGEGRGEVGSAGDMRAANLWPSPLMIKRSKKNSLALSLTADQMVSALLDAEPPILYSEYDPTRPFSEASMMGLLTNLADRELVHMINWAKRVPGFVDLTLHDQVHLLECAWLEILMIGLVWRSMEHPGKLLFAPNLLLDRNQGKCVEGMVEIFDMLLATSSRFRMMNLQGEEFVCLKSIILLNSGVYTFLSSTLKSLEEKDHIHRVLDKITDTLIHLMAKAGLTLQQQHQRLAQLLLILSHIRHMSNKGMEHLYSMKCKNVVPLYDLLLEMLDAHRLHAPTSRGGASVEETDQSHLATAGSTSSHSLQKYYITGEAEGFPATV
# Summary of the method: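 Cells were plated at 5000/well, incubated 4 hrs at 37 C, dosed with compound titration series, incubated 18 hrs at 37 C, loaded with CCF4 dye for 2 hrs at RT, then fluorescence was read.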
# [19] = qHTS assay for small molecule agonists of retinoid X receptor alpha signaling (AID 588544; calls by dose curve;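 as to activation: 0% = DMSO basal wells and 100% = reference agonist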); settings: HEK293T RXRa-UAS-bla, beta-lactamase reporter, 18 h; 530 nm emission
# [20] = biological target: Retinoic acid receptor RXR-alpha (Homo sapiens) (UniProt P19793); assay: as above; settings: HEK293T RXRa-UAS-bla, beta-lactamase reporter, 18 h; series mostly up to 76.7 µM
smiles,measurement,setting,value
CCCCCCc1ccc(N)cc1,max response,[1],65.6%
same,outcome,[2],inactive
same,Potency,[3],inactive
same,outcome,[4],inactive
same,Potency,[5],inactive
same,max response,[6],-5.49%
same,max response,[7],-10.1% (inactive)
same,activity change % (negative = inhibition),[8],1.93% (inactive)
same,activation,[9],0.412% (inactive)
same,activation,[10],2.42% (inactive)
same,max response,[11],0.597% (inactive)
same,Potency,[12],inactive
same,max response,[13],-14.6% (inactive)
same,max response,[14],-16% (inactive)
same,Potency,[15],inactive
same,max response,[16],-2.28% (inactive)
same,outcome,[17],inactive
CCCCCCCCCCCCCCCC,Potency,[18],inactive
same,max response,[1],55.6%
same,outcome,[2],inactive
same,Potency,[3],inactive
same,max response,[19],0.581%
same,Potency,[20],inactive
same,Potency,[5],inactive
same,max response,[6],-21.5%
same,max response,[7],-1.47% (inactive)
same,activity change % (negative = inhibition),[8],-0.344% (inactive)
same,activation,[9],-5.95% (inactive)
same,activation,[10],0.0152% (inactive)
same,max response,[11],0.236% (inactive)
same,Potency,[12],inactive
same,max response,[13],-4.36% (inactive)
same,max response,[14],-2.82% (inactive)
same,Potency,[15],inactive
same,max response,[16],1.98% (inactive)
same,outcome,[17],inactive
O=C(Cl)c1ccc(C(=O)Cl)cc1,Potency,[18],inactive
same,max response,[1],-9.41%
same,outcome,[4],inactive
same,max response,[19],-3.06%
same,Potency,[20],inactive
same,Potency,[5],inactive
same,max response,[6],-14.3%
same,max response,[7],2.6% (inactive)
same,activity change % (negative = inhibition),[8],0.623% (inactive)
same,activation,[9],-0.615% (inactive)
same,activation,[10],-0.806% (inactive)
same,Potency,[12],inactive
same,max response,[13],-8.12% (inactive)
same,max response,[14],-8.26% (inactive)
same,Potency,[15],inactive
same,max response,[16],-1.54% (inactive)
same,outcome,[17],inactive
CC1(C)[C@@H]([C@@H](Br)C(Br)(Br)Br)[C@H]1C(=O)O[C@H](C#N)c1cccc(Oc2ccccc2)c1,Potency,[18],inactive
same,outcome,[4],inactive
same,activity change % (negative = inhibition),[8],-17.9% (inactive)
same,activation,[9],11.9% (inactive)
same,activation,[10],0.917% (inactive)
same,Potency,[12],inactive
same,max response,[13],-14.5% (inactive)
same,Potency,[14],50.1 µM (active)
same,Potency,[15],inactive
CCCCOCC(C)O (centres undefined),Potency,[18],inactive
same,outcome,[2],inactive
same,Potency,[3],inactive
same,outcome,[4],inactive
same,max response,[19],-5.52%
same,Potency,[20],inactive
same,Potency,[5],inactive
same,max response,[6],12% and -0.638%
same,max response,[7],-37.2% (inactive) and 3.13% (inactive)
same,activity change % (negative = inhibition),[8],-39.6% (inactive) and 0.784% (inactive)
same,activation,[9],-6.14% (inactive)
same,activation,[10],1.48% (inactive) and -0.559% (inactive)
same,max response,[11],0.397% (inactive) and 0.0173% (inactive)
same,Potency,[12],inactive
same,max response,[13],-1.21% (inactive) and -1.7% (inactive)
same,Potency,[14],1410 µM (active)
same,max response,[14],-2.11% (inactive)
same,Potency,[15],inactive
same,max response,[16],5.94% (inactive) and 2.87% (inactive)
C[Si]1(C)O[Si](C)(C)O[Si](C)(C)O1,max response,[1],-11.7%
same,outcome,[2],inactive
same,Potency,[3],inactive
same,outcome,[4],inactive
same,max response,[19],-4.52%
same,Potency,[20],inactive
same,Potency,[5],inactive
same,max response,[6],-6.48%
same,max response,[7],2.26% (inactive)
same,activity change % (negative = inhibition),[8],5.16% (inactive)
same,activation,[9],-3.38% (inactive)
same,activation,[10],1% (inactive)
same,max response,[11],0.478% (inactive)
same,Potency,[12],inactive
same,max response,[13],-2.26% (inactive)
same,max response,[14],-1.41% (inactive)
same,Potency,[15],inactive
same,max response,[16],-5.54% (inactive)
same,outcome,[17],inactive
C=C(C)C(=O)OCCCCCCCCCCCC,Potency,[18],inactive
same,max response,[1],-35.9%
same,outcome,[2],inactive
same,Potency,[3],inactive
same,max response,[19],-11.6%
same,Potency,[20],inactive
same,Potency,[5],inactive
same,max response,[6],-6.86%
same,max response,[7],6.49% (inactive)
same,activity change % (negative = inhibition),[8],0.53% (inactive)
same,activation,[9],1.89% (inactive)
same,activation,[10],1.15% (inactive)
same,max response,[11],-1.38% (inactive)
same,Potency,[12],inactive
same,max response,[13],11.2% (inactive)
same,max response,[14],-6.64% (inactive)
same,Potency,[15],inactive
same,max response,[16],1.96% (inactive)
same,outcome,[17],inactive

# From PubChem BioAssay (NCATS)
